# Screening data as filed in PubChem BioAssay.
# This is one part of a sample in which hits are shown more often than they occur.
# Cruzain Triton: cruzain (T. cruzi) inhibition with detergent. P25779. purified cruzain, Z-FR-AMC fluorescence, 0.01% Triton. Potency, µM, for the others: max response, negative = inhibition, hits mostly inhibitors. actives 0.43% (n = 200,000). AID 1478; active = well fitted curve in the direction sought with a large enough effect; inconclusive = small, poorly fitted or top-dose-only effect, or another doubt; inactive = no such curve, though single readings can be large; an effect the other way counts as inactive or inconclusive;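 note: potency is the fitted concentration of half-maximal effect; plate controls were neutral wells for no effect and buffer without enzyme for full effect; nearly all actives have a fitted effect of over 40% in size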
# Target sequence (P25779 123-467 limits assumed): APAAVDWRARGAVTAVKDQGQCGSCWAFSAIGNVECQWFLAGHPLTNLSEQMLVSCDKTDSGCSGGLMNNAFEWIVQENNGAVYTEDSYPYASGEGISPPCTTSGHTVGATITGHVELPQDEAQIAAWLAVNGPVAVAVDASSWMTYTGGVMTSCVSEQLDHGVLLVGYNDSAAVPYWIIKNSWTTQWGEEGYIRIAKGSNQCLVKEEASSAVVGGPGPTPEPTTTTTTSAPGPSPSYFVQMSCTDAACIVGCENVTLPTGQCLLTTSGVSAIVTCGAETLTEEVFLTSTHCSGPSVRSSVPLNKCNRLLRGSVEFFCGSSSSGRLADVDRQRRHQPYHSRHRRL
#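 Z-FR-AMC hydrolysis (2 uM substrate) by cruzain (1.5 nM) monitored kinetically at ex 360/em 450 nm after 15 min room-temperature compound exposure; 0.01% Triton X-100, pH 5.5, 5 mM DTT.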
# Cruzain noTriton: inhibitors of Trypanosoma cruzi cruzain without detergent; Potency, µM, for the others: max response, negative = inhibition, usual class: inhibitors; purified cruzain, Z-FR-AMC fluorescence, no detergent; actives 2.3% (n = 200,000); AID 1476; active = well fitted curve in the direction sought with a large enough effect; inconclusive = small, poorly fitted or top-dose-only effect, or another doubt; inactive = no such curve, though single readings can be large; an effect the other way counts as inactive or inconclusive;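 note: potency is the fitted concentration of half-maximal effect; plate controls were enzyme without inhibitor for no effect and buffer without enzyme for full effect; nearly all actives have a fitted effect of over 40% in size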
#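 Purified cruzain at 1.5 nM, pre-incubated 15 min with compound at room temperature in 100 mM sodium acetate pH 5.5, 5 mM DTT, 0.00005% Triton X-100. Reaction started with 2 uM Z-FR-AMC; AMC fluorescence increase over 60 s gives rate.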
# NS1 inh: inhibitors of influenza NS1 protein function | Potency, µM (titrated, usually from 46.1 µM), without a hit: at the highest dose activity, positive = more growth | actives 0.4% (n = 270,000); note: potency is the fitted concentration of half-maximal effect; actives are rising curves; nearly all actives have a fitted effect of over 50% in size
#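 Growth recovery, yeast-based: influenza A NS1 expressed in S. cerevisiae causes slow growth, and suppressors are detected by OD600. The parent strain without NS1 is used as positive control.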
# NS1 inh valid: validation of influenza NS1 protein function inhibitors | influenza NS1 function cell assay, 15-point titration | shares compounds with NS1 inh | activity change, negative = inhibition, % at 32.9 µM | 1,400 tested, under 10 active; note: 0% is about no effect
# * hit, by the source's call; ? = inconclusive; . = no result given. Unless noted, calls come from the whole dose curve.
SMILES,Cruzain Triton,Cruzain noTriton,NS1 inh,NS1 inh valid
COc1ccc(/C=C2/C(=O)NC(=O)N(c3ccccc3)C2=O)cc1CN1C(=O)c2ccccc2C1=O,.,.,-3.4%,.
C[N+]1(C)[C@@H]2CC[C@H]1CC(OC(=O)C(c1ccccc1)c1ccccc1)C2 (stereo partly specified),.,.,-1.4%,.
CCOC(=O)C1=C(N)Oc2cc(C)oc(=O)c2C12C(=O)N1c3c(cc(OC)cc32)C(C)=CC1(C)C (stereo unspecified),-5.9%,?,-8.9%,.
OCc1ccnc2c(O)cccc12,0.4%,-10.4%,8.91µM*,-35.7
COc1ccccc1NS(=O)(=O)c1ccc(Cl)c(NC(=S)NC(=O)C2CCCC2)c1,-13.2%,?,12.6µM*,29.8
CCCC(CCC)C(=O)OC1C[C@H]2CC[C@@H](C1)[N+]2(C)C (stereo partly specified),4.6%,-3.5%,?,12.3
COc1cc(C=C(c2nc3ccccc3s2)c2nc3ccccc3s2)ccc1O,-6.1%,?,10.2%,.
Cc1ccc(NS(=O)(=O)c2ccc(CCC(=O)NC3CC3)cc2)cc1,3.4%,6.6%,2.2%,.
Cc1ccccc1N(CC(=O)NC1CCCCC1)C(=O)c1csnn1,.,.,-3.7%,.
CN1CCN(CCCNC(=O)C2CC(=O)N(C3CCCCC3)C2)CC1 (stereo unspecified),3.3%,1.3%,-3.7%,.
O=C(NNC(=O)[C@@H]1CCCC[C@@H]1C(=O)O)Nc1ccccc1,-2.1%,-6.2%,-7.9%,.
O=C(c1ccc(Cl)c(Cl)c1)N1CCC(=O)N(C(COCc2cccc(Cl)c2)Cc2ccccc2)CC1 (stereo unspecified),-8.1%,3.7%,22.4µM*,1.1
Cc1ccc(NC(=O)C2CC3CCC2C3)c(Br)c1 (stereo unspecified),.,.,-1.2%,.
Cc1cccc(C(=O)NCc2nnc(SCC(=O)Nc3nnc(C)s3)n2C)c1,.,.,1.6%,.
COc1cccc(NC(=O)C(=O)NCCc2sc(-c3cccc(C)c3)nc2C)c1,-5.0%,10.0%,.,.
CCCn1c(/N=C/c2ccccc2O)nc2ccccc21,-5.1%,-20.4%,-3.5%,.
C=CCn1nc([N+](=O)[O-])nc1Sc1cccc2cccnc12,5.9%,14.6%,-18.2%,.
CCc1[nH]c(=S)c(C#N)c(-c2ccccc2)c1C(=O)OC,-7.0%,-15.7%,10µM*,9.0
N#Cc1c(Cl)nc(-c2ccncc2)nc1-c1ccccc1,.,.,1.5%,.
Cc1nn(CCCC(=O)NCc2cccc(F)c2)c(=O)c2nn(-c3ccccc3)c(C)c12,-1.3%,-4.3%,.,.
COc1ccc2nc(Nc3nc(CSc4nc5ccccc5[nH]4)cc(=O)[nH]3)nc(C)c2c1,-5.1%,?,?,.
COC(=O)N/N=C/c1cn(CCCOc2ccccc2)c2ccccc12,-9.5%,12.4%,10.2%,.
COc1ccccc1/C=C1/C(=O)N(c2ccccc2)N=C1C,.,.,5.2%,.
COCCNC(=O)CCc1ccc(S(=O)(=O)Nc2ccc(C)cc2)cc1,-0.5%,0.3%,15.8µM*,-20.7
Cc1nc(C(=O)Nc2ccccc2)sc1C1(C)CC(c2cccc([N+](=O)[O-])c2)=NO1 (stereo unspecified),.,.,5.8%,.
SMILES,Cruzain Triton,Cruzain noTriton,NS1 inh,NS1 inh valid
O=C(NCCCN1CCOCC1)C1CC(=O)N(C2CCCCC2)C1 (stereo unspecified),10.2%,-1.1%,1µM*,-20.1
Cn1c(/N=C/c2c(O)ccc3ccccc23)nc2ccccc21,-24.1%,-18.8%,11.2µM*,?
CCCC(=O)Nc1c(-c2ccccc2)c(=O)c(C)nn1-c1ccccc1,.,.,3.9%,.
Cc1c(C)c2ccc(OC(C)C(=O)N[C@@H](Cc3c[nH]c4ccccc34)C(=O)O)c(C)c2oc1=O (stereo partly specified),.,.,10µM*,19.1
Cc1c(OC(C)C(=O)NC(Cc2c[nH]c3ccc(O)cc23)C(=O)O)ccc2c1oc(=O)c1ccccc12 (stereo unspecified),.,.,17.0%,.
COc1ccc(C(=O)/C=C/c2cccs2)c(OC(=O)c2cccc([N+](=O)[O-])c2)c1,2.5%,?,1.0%,.
COc1ccc(CNC(=O)CN(c2cccc(OC)c2)S(C)(=O)=O)cc1,3.2%,1.9%,0.3%,.
COC(=O)CSc1nc2sc3c(c2c(=O)n1C1CCCCC1)CCN(C)C3,-13.9%,-10.2%,16.8%,.
COc1ccc(C=C(c2nc3ccccc3s2)c2nc3ccccc3s2)cc1O,-4.3%,?,15.8µM*,-11.8
COc1ccc(CCN(Cc2nc3ccccc3c(=O)[nH]2)C(=O)c2ccco2)cc1OC,3.3%,-6.9%,8.91µM*,11.0
C#CCOc1ccc(/C=C2/C(=O)N(c3cccc(C(=O)O)c3)N=C2C)cc1OC,.,.,11.2µM*,?
COc1ccc(N(CC(=O)N2CCc3ccccc3C2)S(=O)(=O)c2c(C)nn(C)c2C)cc1,1.3%,?,-14.5%,.
O=C(CSc1nnc(-c2cccs2)n1-c1ccccc1)NCC1CCCO1 (stereo unspecified),0.1%,-4.3%,-6.2%,.
O=C(O)c1ccc2c(c1)C(=O)N(NC(=O)c1ccccc1)C2=O,5.7%,0.3%,6.4%,.
O=C(c1cccc(Cl)c1)N1CCC(=O)N(C(COCc2cccc(Cl)c2)Cc2ccccc2)CC1 (stereo unspecified),-6.0%,8.4%,16.7%,.
COc1cc(/C=C2/C(=O)NC(=O)N(c3ccccc3)C2=O)ccc1O,-1.3%,4.2%,?,34.4
COc1ccc(CN(Cc2nc3ccccc3c(=O)[nH]2)C(=O)c2ccco2)cc1,.,.,-18.9%,.
O=C(NCCCNC(=O)c1ccccn1)c1ccccn1,6.1%,-2.8%,-5.4%,.
N#Cc1c(Cl)nc(SCc2ccccc2)nc1-c1ccccc1,-12.7%,-5.2%,?,-15.9
O=C(c1ccc(C(F)(F)F)cc1)N1CCC(=O)N(C(COCc2ccc(C(F)(F)F)cc2)Cc2ccccc2)CC1 (stereo unspecified),-0.9%,?,?,-18.2
Cc1cnc(C(=O)OCC(=O)NC2CCCCC2)cn1,2.5%,-7.3%,-3.2%,.
Cc1cccc(COCC(Cc2ccccc2)N2CCN(C(=O)c3ccc(C(F)(F)F)cc3)CCC2=O)c1 (stereo unspecified),-7.3%,?,20.5%,.
CCc1ccc2c(c1)C(c1ccncc1)=NNC(c1ccccc1)=N2,.,.,-5.6%,.
COc1ccccc1NC(=S)NC(=O)C1CC1,-3.2%,1.2%,-2.0%,.
Cc1nc(Nc2nc(CSc3nc4ccccc4[nH]3)cc(=O)[nH]2)nc2ccccc12,-7.0%,-1.4%,14.1µM*,13.2
SMILES,Cruzain Triton,Cruzain noTriton,NS1 inh,NS1 inh valid
Cc1[nH]c(=S)c(C#N)c(-c2ccccc2)c1C(=O)Nc1ccccc1,.,.,0.0%,.
CCOc1ccc2c(c1)C(c1ccccc1)=NNC(c1ccccc1)=N2,1.5%,?,11.2µM*,-13.2
COc1ccc(NC(=O)Nc2ccccn2)cc1OC,.,.,-33.7%,.
CCC(=O)NCCc1nc2cc(NC(=O)COc3ccccc3)ccc2n1C,.,.,7.1%,.
CC(Oc1ccc(Cl)cc1)C(=O)NNC(=S)NC(=O)c1ccco1 (stereo unspecified),5.2%,19.0%,-32.1%,.
c1ccc(-n2c(SCC3CCCCO3)nnc2-c2cccs2)cc1 (stereo unspecified),0.6%,-4.4%,?,?
O=S(=O)(N1CCCCCC1)N1CCN(S(=O)(=O)N2CCOCC2)CC1,3.2%,1.8%,1.9%,.
